The record followed here is PubChem BioAssay.

Calls of active or inactive are those of the source.

The target in one experiment is Albumin (Bos taurus) (UniProt P02769). Nature of the experiment: bovine serum albumin binders on microarray, profiling panel, artefact control for SMM control protein annotation, biochemical, small-molecule microarray, Alexa647 label, 635/667 nm fluorescence (AID 1118).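 Further: score merges 667 nm emission intensity and signal-to-noise per printed compound spot.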 As to conditions: BSA-A647 binding, fluorescence 635 nm, higher = more signal.
Chain of Albumin (Bos taurus) (P02769 whole entry, looked up): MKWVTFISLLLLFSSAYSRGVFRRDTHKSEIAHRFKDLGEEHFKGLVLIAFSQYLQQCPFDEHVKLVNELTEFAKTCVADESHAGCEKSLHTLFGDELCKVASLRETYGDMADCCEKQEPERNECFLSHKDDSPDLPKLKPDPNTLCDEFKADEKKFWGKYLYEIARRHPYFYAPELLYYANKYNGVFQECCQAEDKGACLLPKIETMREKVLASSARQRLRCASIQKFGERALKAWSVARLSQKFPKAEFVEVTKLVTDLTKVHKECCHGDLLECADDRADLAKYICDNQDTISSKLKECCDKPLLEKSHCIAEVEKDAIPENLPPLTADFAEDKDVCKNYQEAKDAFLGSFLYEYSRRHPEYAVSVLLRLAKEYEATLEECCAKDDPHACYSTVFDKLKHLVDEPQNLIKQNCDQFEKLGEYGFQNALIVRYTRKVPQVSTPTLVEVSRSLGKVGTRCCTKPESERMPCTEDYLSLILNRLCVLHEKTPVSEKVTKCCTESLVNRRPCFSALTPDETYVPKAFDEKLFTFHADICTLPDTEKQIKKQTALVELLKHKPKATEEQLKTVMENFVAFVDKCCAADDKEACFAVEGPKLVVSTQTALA
Experiment [1] can be described thus: small-molecule microarray binders of probe aXIP, primary screen, biochemical, NeuroSMM set, 635/667 nm fluorescence (AID 1119).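 Further: probe is the protein aXip251-270 applied at 1 µg/mL to compound-printed slides; binding of probe to printed compounds measured as 667 nm fluorescence plus signal to noise.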 As to conditions: higher = more signal, called active from +8 up or from −8 down.
The nature of experiment [2]: small-molecule binders of probe aNOTCH3, primary screen, biochemical, small-molecule microarray, 635/667 nm fluorescence (AID 1120).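 Further: probe is a biotin-tagged antibody raised against NOTCH3 rather than NOTCH3 protein; score merges spot fluorescence near 667 nm with spot signal to noise.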 As to conditions: higher = more signal.
A short description of experiment [3]: small-molecule binders of probe aNOTCH2, primary screen, biochemical, small-molecule microarray, 635/667 nm fluorescence (AID 1121).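 Further: score merges feature fluorescence read at 667 nm with its signal to noise.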 As to conditions: higher = more signal.
Experiment [4] addresses Carbonic anhydrase 2 (Homo sapiens) (UniProt P00918). Briefly: CAII small-molecule binders, profiling panel, biochemical, small-molecule microarray, Alexa647-labelled CAII (AID 1122). The settings on record: CAII-A647 binding fluorescence, higher = more signal.
Experiment [5] can be described thus: COS7 lysate on small-molecule microarray, probe aHis, 635 nm (AID 1123).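 Further: z-score combines 667nm fluorescence intensity with signal-to-noise per printed compound spot.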 The settings on record: COS7 cell lysate, fluorescence, higher = more signal.
The nature of experiment [6]: compound binding in COS7 lysate, probe aLAP1, primary screen, cell lysate, small-molecule microarray (AID 1124).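 Further: lysate comes from COS7 cells expressing LAP1 and is applied at 0.3 µg/mL; score merges spot fluorescence near 667 nm with signal-to-noise over triplicate slides.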 As to conditions: probe aLAP1, fluorescence, higher = more signal.
The next experiment relates to Sam68 (KHDRBS1). Nature of the experiment: Sam68 small-molecule binders, primary screen, biochemical, small-molecule microarray, 635 nm fluorescence (AID 1125).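 Further: score merges 667 nm channel intensity with signal to noise over triplicate slides.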 The settings on record: small-molecule microarray binding, higher = more signal.
For experiment [7], the system named is Chordin-like protein 2 (CHRDL2). Briefly: CHRDL2 small-molecule binders, primary screen, biochemical, small-molecule microarray, 635 nm fluorescence (AID 1126).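 Further: printed compound slides probed with Chrdl2 protein at 4 µg/mL for 1 h at 4 C; score merges 667 nm emission intensity with signal to noise over three replicate slides.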 The settings on record: small-molecule microarray binding, fluorescence 635 nm; higher = more signal.
Experiment [8] concerns the target Concanavalin-A (Canavalia ensiformis) (UniProt P02866). Nature of the experiment: ConA small-molecule binders, primary screen, artefact control for SMM control protein annotation, biochemical, small-molecule microarray, Alexa647 label, 635 nm (AID 1127).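 Further: z combines 667 nm emission intensity with signal-to-noise across three replicate slides.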 As to conditions: ConA-A647 binding fluorescence, higher = more signal.

Chain of Concanavalin-A (Canavalia ensiformis) (P02866 whole entry, looked up): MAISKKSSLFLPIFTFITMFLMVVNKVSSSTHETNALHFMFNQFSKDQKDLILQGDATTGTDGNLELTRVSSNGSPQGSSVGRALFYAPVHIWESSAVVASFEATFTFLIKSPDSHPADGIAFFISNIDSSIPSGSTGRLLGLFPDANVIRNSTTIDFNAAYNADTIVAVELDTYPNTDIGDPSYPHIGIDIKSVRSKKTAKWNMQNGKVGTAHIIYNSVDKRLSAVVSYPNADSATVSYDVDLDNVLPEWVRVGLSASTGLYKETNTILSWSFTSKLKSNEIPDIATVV

On to `CCOC(=O)[C@@H]1[C@@H]2C(=O)N(CC)C(=O)[C@@H]2C[C@@H]1Sc1ccccc1`, for which the composite z-score in the experiment with Albumin (Bos taurus) was 0.663; in [2], 0.191; in experiment [3], -0.0297; in [4], 0.36; in experiment [5], 1.84; in experiment [6], 0.68. In addition, the values for the composite z-score (in the experiment on Sam68 (KHDRBS1); in experiment [7]; in experiment [8]) were 1.25, -0.235 and 0.563, respectively. Further, in [1], the composite Z-score was -0.889 (inactive).
For `CN1C(=O)C2C=CC(C(O)C3CCCCC3)N(N3CCCCC3)C2C1=O` (stereo not given), the composite z-score with Albumin (Bos taurus) came out at 0.92; in experiment [2], 0.196; in [3], 0.0019; in experiment [4] it was 0.663; in experiment [5] it was 2.48; in experiment [6], 0.794. The composite z-score in the experiment on Sam68 (KHDRBS1) turned out to be 1.3; in experiment [7] it was 0.0449; in experiment [8], 0.927. Also, the composite Z-score in experiment [1] is 1.56 (inactive).
For `O=c1cccc(-c2ccc(C(F)(F)F)cc2)o1`, the composite z-score with Albumin (Bos taurus) is -0.309; in experiment [2] it was -0.122; in experiment [3], -0.11; in [4], -0.14; in [5], -0.89; in experiment [6] it was 0.0441. Also, the values for the composite z-score (in the experiment with Sam68 (KHDRBS1); in [7]; in experiment [8]) were -1.03, -0.291 and -0.0038, respectively. Moreover, the composite Z-score in experiment [1] was -0.275 (inactive).
Take `CC(C)CN1C(=O)[C@@]2(Cc3ccccc31)c1ccccc1C(=O)N(Cc1ccccc1C(F)(F)F)[C@H]2c1ccc(CO)cc1`: the composite z-score with Albumin (Bos taurus) is -0.139; in experiment [2] it was -0.172; in experiment [3], -0.157; in [4], -0.381; in experiment [5], -0.562; in experiment [6] it was -0.438. For the same molecule, the composite z-score is -2.12 in the experiment on Sam68 (KHDRBS1), -0.846 in [7] and 0.027 in experiment [8]. In addition, the composite Z-score in [1] is 0.174 (inactive).
For `CC=CC(O)C1C=CC2C(=O)N(c3ccccc3)C(=O)C2N1Nc1ccccc1` (stereo not given), the composite z-score stood at 0.867 in the experiment with Albumin (Bos taurus); 0.291 in [2]; 0.121 in experiment [3]; 0.681 in [4]; 2.57 in [5]; 0.243 in [6]. The composite z-score with Sam68 (KHDRBS1) amounted to 1.29; in experiment [7], 0.25; in [8], 1.19. The composite Z-score in [1] was 0.454 (inactive).
Regarding `C=CCOC(=O)[C@H]1[C@@H]2C(=O)O[C@@H](c3ccccc3)[C@@H](c3ccccc3)N2[C@@H](c2ccc(OCCOC(=O)[C@H]3C[C@H]4C(=O)N[C@@H](Cc5ccccc5)C(=O)N4[C@H]3c3ccc(O)cc3)cc2)[C@]12C(=O)Nc1ccc(I)cc12`, the composite z-score with Albumin (Bos taurus) is -0.175; in experiment [2] it was 0.189; in experiment [3] it was -0.11; in experiment [4], 0.28; in [5] it was 1.78; in experiment [6], 0.428. The composite z-score turned out to be 1.3 in the experiment with Sam68 (KHDRBS1), 1.23 in experiment [7] and 1.14 in experiment [8]. The composite Z-score in experiment [1] is 0.341 (inactive).
Turning to `C=C(C(=O)CC[C@H](OC(=O)c1cccnc1)c1ccc(CO)o1)C(C)C`, the composite z-score was 0.0812 in the experiment with Albumin (Bos taurus); 0.0596 in experiment [2]; -0.0633 in [3]; 0.655 in experiment [4]; 0.403 in experiment [5]; 0.309 in experiment [6]. Also, the composite z-score came out at 0.839 in the experiment on Sam68 (KHDRBS1), 0.302 in [7] and 0.645 in experiment [8]. For the same molecule, in [1], the composite Z-score is 0.674 (inactive).
Turning to `CC(C)CN1C(=O)[C@@]2(c3ccc([N+](=O)[O-])cc3)CC(=O)N(CC34CC5CC(CC(C5)C3)C4)[C@@H]2c2ccc(CO)cc21`, the composite z-score in the experiment with Albumin (Bos taurus) was 0.291; in [2] it was -0.0016; in experiment [3], -0.189; in [4], 0.411; in experiment [5], 0.0815; in [6], -0.0349. Besides, the composite z-score is -0.772 with Sam68 (KHDRBS1), -1.52 in experiment [7] and 0.436 in [8]. Moreover, the composite Z-score in experiment [1] was -0.585 (inactive).
As to `C=CCOC(=O)[C@@H]1[C@H]2C(=O)O[C@H](c3ccccc3)[C@H](c3ccccc3)N2[C@H](c2ccc(OCCOC(=O)[C@H]3C[C@H]4C(=O)N[C@@H](CCCCNC(C)=O)C(=O)N4[C@H]3c3cccc(OCCO)c3)cc2)[C@@]12C(=O)Nc1ccc(I)cc12`, the composite z-score in the experiment with Albumin (Bos taurus) was -1.29; in [2] it was -0.016; in experiment [3] it was -0.12; in experiment [4] it was 0.336; in [5], 1.13; in experiment [6], 0.583. In addition, the composite z-score with Sam68 (KHDRBS1) came out at 1.31; in experiment [7], 1.06; in experiment [8] it was 1.15. Moreover, in [1], the composite Z-score is 0.783 (inactive).
On to `COCCCNC(=O)[C@]1(Cc2ccccc2CN=[N+]=[N-])N=C(c2ccc(OCCCO)cc2)O[C@@H]1c1ccccc1`, for which the composite z-score is 0.867 with Albumin (Bos taurus); 0.289 in [2]; -0.0633 in experiment [3]; 0.548 in experiment [4]; 1.91 in experiment [5]; 0.785 in [6]. The composite z-score was 0.997 in the experiment on Sam68 (KHDRBS1), -0.474 in [7] and 1 in experiment [8]. The composite Z-score in experiment [1] is -0.337 (inactive).
For the molecule `CN1C(=O)[C@@]2(CCS(=O)(=O)c3ccccc3)N=C(c3ccc(OCCCO)cc3)O[C@H]2c2ccccc21`, the composite z-score is 0.159 with Albumin (Bos taurus); 0.058 in experiment [2]; -0.146 in experiment [3]; 0.688 in [4]; 2.74 in experiment [5]; 0.428 in experiment [6]. Further, the composite z-score with Sam68 (KHDRBS1) came out at 1.28; in [7], 0.0089; in experiment [8], 1.1. In experiment [1], the composite Z-score is 0.334 (inactive).
Take `C=CCC(OC(C)=O)[C@@H]1[C@@H](N(Cc2ccc(-c3ccccc3)cc2)C(=O)c2cccc3ccccc23)c2cc(OCCCO)ccc2N1C(=O)Cc1ccc2ccccc2c1` (stereo not given in full): the composite z-score is 0.413 with Albumin (Bos taurus); -0.0345 in experiment [2]; -0.0891 in experiment [3]; -0.0417 in experiment [4]; 0.321 in [5]; 0.194 in experiment [6]. Moreover, the composite z-score with Sam68 (KHDRBS1) is -0.35; in [7], -0.133; in experiment [8], -0.353. Further, the composite Z-score in [1] was -0.277 (inactive).
As to `C[C@]12C(=O)N(CCCCCCO)[C@@H]3C(=O)N(c4ccc(Cl)cc4)CC=CC31O[C@@H]1/C=C\CCCOC(=O)C12` (stereo not given in full), the composite z-score was 0.377 in the experiment with Albumin (Bos taurus); -0.16 in [2]; -0.136 in experiment [3]; 0.695 in experiment [4]; 2.08 in experiment [5]; -0.133 in [6]. Besides, the composite z-score was 0.488 in the experiment on Sam68 (KHDRBS1), -1.75 in experiment [7] and -0.403 in experiment [8]. In addition, the composite Z-score in experiment [1] is 1.82 (inactive).
For `CCOC(=O)[C@H]1C/C=C/C[C@H](C(=O)OCC)C(=O)O[C@H]2[C@@H](OC)O[C@H](CO)[C@@H](OC(=O)CCc3ccccc3)[C@@H]2OC1=O`, the composite z-score with Albumin (Bos taurus) was 0.191; in experiment [2] it was 0.996; in [3], 0.0519; in experiment [4], -0.207; in experiment [5], -0.188; in experiment [6] it was 0.715. Further, the values for the composite z-score (in the experiment with Sam68 (KHDRBS1); in experiment [7]; in [8]) were -0.378, -0.203 and -0.233, respectively. The composite Z-score in experiment [1] was 0.476 (inactive).
